Hit rate of the full screen: of about 300,000 compounds, about 1,500 (0.5%) were called active. This is one part of a sample in which actives are shown more often than they occur.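 How the source made its calls: active means inhibition above the mean of all tested compounds plus 3 SD, set per screening campaign (cut at about 17% in these data); inactive means the rest.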

The test has as its system cathepsin L1 (Fasciola hepatica). Kind of test: Fasciola hepatica cathepsin L1 inhibitors, primary screen, counter-screen for PFM18AAP inhibitor project, biochemical, QFRET, fluorogenic peptide substrate (AID 1906).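 Further: 0% = plate median of test compound wells and 100% = 1 µM Z-Phe-Ala-diazomethylketone.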 The settings on record: recombinant F. hepatica cathepsin L1, Z-Leu-Arg-MCA fluorescence; at 5.96 µM; hits give high values.
`O=C(Cc1c(Cl)cccc1Cl)NC1CC1`: the inhibition is 4.27% (inactive).
Turning to `COC(=O)Nc1ccc(S(=O)(=O)Nc2cc(OC)nc(OC)n2)cc1`, the inhibition was 2.38% (inactive).
In the case of `Cc1ccc(S(=O)(=O)CC(=O)Nc2sc(C)c(C)c2C(N)=O)cc1`, the inhibition is 17.8% (active).
As to `COC(=O)C(C)N(C#N)c1nc(C)nc(C)n1` (stereo not given), the inhibition is 1.79% (inactive).
Take `COC(C[C@@H]1O[C@@H]1C(=O)[C@@H](C)OCc1ccccc1)OC`: the inhibition is 9.96% (inactive).
The result for `O=c1c([N+](=O)[O-])cccn1Cc1ccc(F)cc1Cl` reads -4.32% (inactive); that for `O=C(O)CSCC(=O)Nc1cccc(C(F)(F)F)c1`, 16.9% (active); that for `Cc1cccc(-n2c(SCC(=O)Nc3cccc(S(=O)(=O)NC4=NCCCCC4)c3)nc3ccccc3c2=O)c1C`, 0.48% (inactive).
As for `O=C(CSC1CC(=O)N(CCc2ccccc2)C1=O)Nc1ccc(Cl)cc1` (stereo not given), the inhibition was -0.89% (inactive).
For the molecule `Cc1cc(=O)[nH]c(S)c1C#N`, the inhibition was 3.28% (inactive).
As to `COC(C(=O)Nc1ccc(S(=O)(=O)Nc2ccc(C)c(C)c2)cc1)c1ccccc1` (stereo not given), the inhibition is 1.68% (inactive).
As to `CCCCC(=O)Nc1nnc(S(=O)(=O)N(C)Cc2ccco2)s1`, the inhibition was -1.17% (inactive).
Consider `CC(Sc1nc2cc(Cl)ccc2s1)C(=O)Nc1ccc2c(c1)OCO2` (stereo not given), for which the inhibition is -3.27% (inactive).
For `Cc1cc2cc3c(N)[nH]nc3nc2cc1C` the value was 0.69% (inactive); for `CC1CN/C(=C\C(=O)c2ccc(Br)cc2)C(=O)N1` (stereo not given), 0.61% (inactive).
As to `Cc1ccc2cc(C)c(N3CCC(C)CC3)nc2c1`, the inhibition was -2.83% (inactive).
The result for `COc1ccc(/C=C/CN2CCN(Cc3ccc(C)cc3)C(CCO)C2)cc1` (stereo not given) reads 7.06% (inactive); that for `COc1ccc(N2CCN(C(C)=C3C(=O)c4ccccc4C3=O)CC2)cc1`, 0.37% (inactive); that for `COc1ccc(CNC(=O)CCn2cccc2)cc1`, 17.3% (active).
On to `CCOC(=O)c1c(-c2ccc(C)cc2)csc1/N=C(\C)C1=C(O)c2ccccc2C1=O`, for which the inhibition is 1.32% (inactive).
For the molecule `O=C(/C=C/c1ccc([N+](=O)[O-])o1)NNC(=O)c1ccc(F)cc1`, the inhibition is 17.7% (active).
The result for `CC1(C)CC(=O)C/C(=N\NC(=O)c2cccs2)C1` reads -1.64% (inactive); that for `CC(=O)c1ccccc1NC(=O)CC1(CC(=O)O)CCCCC1`, 2.79% (inactive); that for `CCOC(=O)c1c(NC(=O)CCl)sc(C(=O)N(CC)CC)c1C`, 41.2% (active).
With `Cc1ccc(C(=O)COC(=O)CCN2C(=O)C3C4CCC(C4)C3C2=O)cc1C` (stereo not given), the inhibition is 8.56% (inactive).
On to `CCn1cc(C(=O)N2CCN(Cc3ccc4c(c3)OCO4)CC2)c2cc(OC)c(OC)cc2c1=O`, for which the inhibition was 7.48% (inactive).
Turning to `COCCCN(C(=O)Cn1ncc2c(=O)oc3ccc(C)cc3c21)C(C)c1ccncc1` (stereo not given), the inhibition was 3.63% (inactive).
Regarding `Cc1ccc(C(C)C)c(OCCSc2nc3ccccc3n2CC(=O)O)c1`, the inhibition was 2.31% (inactive).
In the case of `Cc1ccc(SCC(=O)Nc2nncs2)cc1`, the inhibition was -3.07% (inactive).
As for `Cc1cccc(NC(=O)CCN2CC(C)CC(C)C2)c1` (stereo not given), the inhibition is -3.49% (inactive).
For `COc1ccccc1CCNC(=O)CN1C(=O)NC2(CCCC2)C1=O` the value was -1.76% (inactive); for `CC(=O)N(CCCN(C)C)c1nc2ccc(C)cc2s1`, 2.99% (inactive).
As to `O=C(Cc1c(O)c2ccccc2[nH]c1=O)NCc1ccccc1`, the inhibition is 0.35% (inactive).
Regarding `O=C1CSC(=S)N1c1ccc(O)cc1`, the inhibition is 2.41% (inactive).
On to `O=C1CC2(CCN(C(=O)COc3ccc(F)cc3)CC2)Oc2ccccc21`, for which the inhibition is -0.88% (inactive).
With `CC12CCC(=O)N1C(C(=O)Nc1ccc(F)c(F)c1F)CS2` (stereo not given), the inhibition was 2.04% (inactive).
For `CC1(C)NC(=O)N(CCCCSc2ccc(Cl)cc2)C1=O`, the inhibition was 3.34% (inactive).
For `COc1ccc(CNC(=O)C(Cc2ccccc2)n2cccc2)cc1` (stereo not given) the value was 2.08% (inactive); for `Cn1cccc1/C=C1\SC(=S)N(NC(=O)c2ccc(Cl)cc2)C1=O`, 1.38% (inactive); for `N#Cc1ccccc1NC(=O)c1cccc(COc2ccc(Cl)cc2Cl)c1`, 2.17% (inactive).
Take `O=C(Nc1cccc2c1CCCC2)c1ccc(F)cc1`: the inhibition is -0.12% (inactive).
Turning to `O=C(Nc1ccc(-c2nnc(-c3ccccc3)o2)cc1)C1CCCO1` (stereo not given), the inhibition is 0.12% (inactive).
Turning to `CCOc1cc(N2CCOCC2)c(OCC)cc1NC(=O)c1ccc(C)s1`, the inhibition was -0.83% (inactive).
`CCOC(=O)c1cc2cc3ccccc3cc2oc1=O`: the inhibition is 0.07% (inactive).
`Cc1ccc(C2Nc3ccccc3C(=O)N2CCN2CCNC2=O)cc1` (stereo not given): the inhibition is 28.6% (active).
Regarding `C[C@@H](O)c1nc2ccccc2n1N`, the inhibition was -3.93% (inactive).
Take `COc1ccc(CCNC(=O)CN2C(=O)CCSc3ccccc32)c(OC)c1`: the inhibition was -0.1% (inactive).
For the molecule `Cc1cccc(-n2c(C)cc(/C=N/NC(N)=S)c2C)c1`, the inhibition was 35.5% (active).
With `Cc1sc(NC(=S)NC(=O)c2cccs2)nc1-c1ccc(CC(C)C)cc1`, the inhibition was -0.85% (inactive).
As to `C#CCOCCOCCOCCNc1nc(N2CCN(C(=O)C([C@@H](C)CC)n3cc(C(N)COC(=O)C(F)(F)F)nn3)CC2)nc(N2CCN(C(=O)[C@H](CCCCN)n3cc(C(N)CC(C)C)nn3)CC2)n1` (stereo not given in full), the inhibition is 33.1% (active).
With `CCSc1nsc(NC(=O)Nc2cccc(C(C)=O)c2)n1`, the inhibition is 18.9% (active).
For the molecule `Cn1cc(S(=O)(=O)Nc2ccc(Cl)cc2Cl)c(=O)n(C)c1=O`, the inhibition was -0.98% (inactive).
With `COc1ccc(C(C(=O)NC2CCCCC2)N(C(=O)c2snc(C(N)=O)c2N)c2ccccc2OC)cc1` (stereo not given), the inhibition is -2.13% (inactive).
For the molecule `C#CCOCCOCCOCCNc1nc(N2CCN(C(=O)[C@H](CCCCN)n3cc([C@@H](N)C(C)CC)nn3)CC2)nc(N2CCN(C(=O)[C@H](Cc3ccc(O)cc3)n3cc([C@@H](N)C(C)CC)nn3)CC2)n1` (stereo not given in full), the inhibition was 5.02% (inactive).
Regarding `COc1ccccc1CNC(=O)[C@@H]1CCCN1C(=O)[C@@H]1Cc2ccccc2CN1C(=O)OC(C)(C)C`, the inhibition was 7.62% (inactive).
With `CC(=O)c1cc(C#N)c(N2CC(C)OC(C)C2)nc1C` (stereo not given), the inhibition is 20% (active).
As to `COc1ccc(Cl)cc1C(=O)NCc1cn(C)nc1C`, the inhibition is -1.11% (inactive).
With `N#Cc1nc(N)nc(N(c2ccccc2)c2ccccc2)n1`, the inhibition was 56.4% (active).
As to `COc1cccc2sc(N(CCCN(C)C)C(=O)CCS(=O)(=O)c3ccccc3)nc12`, the inhibition was 52.7% (active).
For `COc1ccccc1C(=O)Nc1ccc(OCc2nnc3c4ccccc4c(C)nn23)cc1`, the inhibition was -0.1% (inactive).

(Values after PubChem BioAssay AID1906 (The Scripps Research Institute Molecular Screening Center, 2009).)
